Test results published in PubChem BioAssay (NCI).
This is part of a sample that, as a whole, favours compounds with a hit. Of some 83,000 tested, about 20% had one in any assay.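 48-hour exposure, single concentration, 96-well plates; percent growth endpoint where 0 means no net growth. Active: below 10.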 Unmarked numbers belong to inactive results. Calls of active or inactive are those of the source.

Tests used:
Test in all cases: NCI-60 one-dose screen, 48 h (100 = growth as untreated, 0 = no growth, -100 = all killed)
Settings in all cases: 10 µM unless noted
MOLT-4 leukemia = system: MOLT-4 leukemia
SR leukemia = system: SR leukemia
RPMI-8226 leukemia = system: RPMI-8226 leukemia
OVCAR-8 ovarian = system: OVCAR-8 ovarian
OVCAR-5 ovarian = system: OVCAR-5 ovarian
OVCAR-4 ovarian = system: OVCAR-4 ovarian
SK-OV-3 ovarian = system: SK-OV-3 ovarian
IGROV1 ovarian = system: IGROV1 ovarian
OVCAR-3 ovarian = system: OVCAR-3 ovarian
HS 578T breast = system: HS 578T breast

| SMILES | growth (MOLT-4 leukemia) | growth (SR leukemia) | growth (RPMI-8226 leukemia) | growth (OVCAR-8 ovarian) | growth (OVCAR-5 ovarian) | growth (OVCAR-4 ovarian) | growth (SK-OV-3 ovarian) | growth (IGROV1 ovarian) | growth (OVCAR-3 ovarian) | growth (HS 578T breast) |
| --- | --- | --- | --- | --- | --- | --- | --- | --- | --- | --- |
| CCOP(=O)(Cc1ccc(C#N)cc1)OCC | 94.8% | 89% | 103% | 94.3% | 106% | 104% | 102% | 118% | 110% | 105% |
| CCOP(=O)(NC[C@H]1O[C@](O)(CO)[C@@H](O)[C@@H]1O)OCC | 95.9% | 97.1% | 101% | 103% | 112% | 103% | 87.6% | 94.5% | 103% | 96.4% |
| O=C1Nc2ccccc2C2c3cccn3-c3ccccc3CN12 (stereo not given) | 29.3% | 19% | 55.2% | 63.3% | 82.3% | 71.7% | 46.7% | 62.9% | 41.7% | 64.2% |
| CC1=C(CCCNS(C)(=O)=O)C2=C(C)C3(CC3)[C@@](C)(O)C(=O)C2=C1 | 90.2% | 92.8% | 97% | 6.9% (active) | 2.82% (active) | -12.1% (active) | -18% (active) | -2.43% (active) | -12.7% (active) | 57.9% |
| C/C(CC(C)(C)N1CC1)=N\NC(=O)Nc1cccc2ccccc12 | 12.2% | 20.9% | 72.7% | 44.1% | 100% | 55.8% | 79.3% | 38.8% | 48.3% | 79.8% |
| O=Cc1cn(Cc2ccc(Cl)cc2)c2ccccc12 | 90.1% | 80.9% | 77.1% | 90.1% | -36.7% (active) | 57.5% | 31.1% | 6.46% (active) | 63.8% | 83.9% |
| CNC12C3C4C1C1C2C3C41C(=O)N[C@H](C(=O)N(C)[C@H](C[C@@H](OC(C)=O)c1nc(C(=O)N[C@@H](Cc2ccccc2)C[C@H](C)C(=O)OC)cs1)C(C)C)C1CC1 (stereo not given in full) | -1.54% (active) | -12.7% (active) | -6.94% (active) | 20.1% | 56.6% | 44.5% | 40.7% | 17% | -32.9% (active) | 32.3% |
| CCOP(=O)(Nc1ccc2c(c1)/C(=N/NC(N)=S)c1ccccc1-2)OCC | 92% | 109% | 93.5% | 94.7% | 105% | 96.9% | 114% | 132% | 105% | 82% |
| CCOC(=O)N[C@H]1CCc2c(Br)c(OC)c(OC)c(OC)c2-c2ccc(SC)c(=O)cc21 | 5.92% (active) | -5.77% (active) | -6.15% (active) | 20.2% | 32.5% | 5.73% (active) | 52.1% | 12.1% | -29.4% (active) | -1.62% (active) |
| CC1=C2[C@@H](CC1)[C@]1(C)O[C@@](C(C)C)(C[C@H]1O)[C@H]2OC(=O)C1CC1c1ccccc1 (stereo not given in full) | 63.4% | 92.4% | 58.2% | 71.8% | 97.5% | 91.8% | 90.6% | 96.2% | 100% | 95.5% |
| Cc1ccc(S(=O)(=O)F)cc1C(=O)O | 99.6% | 103% | 100% | 116% | 102% | 110% | 88.3% | 102% | 109% | 112% |
| CC(=O)Nc1nc2c(s1)CC[C@@]1(C)C2=CC[C@H]2[C@@H]3CC[C@H](O)[C@@]3(C)CC[C@@H]21 | 50.8% | 24.9% | 34.1% | 80% | 92.3% | 87.4% | 81.9% | 64.3% | 13.7% | 60.5% |
| O=C(CC1(O)C(=O)N(Cc2ccccc2)c2ccc(Cl)cc21)c1ccc(C(=O)NCC2CCC3(CC2)OOC2(CCCCC2)OO3)cc1 (stereo not given) | -50.5% (active) | -44.2% (active) | -27.7% (active) | -27.5% (active) | 5.96% (active) | -40.2% (active) | 68% | -35.2% (active) | -83.8% (active) | -4.46% (active) |
| CN1C(=O)C(=Cc2cn(CCCCCCn3c4ccccc4c(=O)c4ccccc43)c3ccccc23)C(=O)N(C)C1=O | 97.5% | 77% | 103% | 95.2% | 77% | 95.2% | 87% | 90.5% | 102% | 101% |
| COC(=O)[C@H](Cc1ccccc1)NC(=O)c1csc([C@@H](C[C@H](C(C)C)N(C)C(=O)[C@@H](NC(=O)[C@H]2CCCN2C)C2CC2)OC(C)=O)n1 | 5.46% (active) | 6.34% (active) | 10.9% | 27.3% | 36.1% | 59.5% | 52.8% | 39.1% | -3.48% (active) | 14.6% |
| CC(=O)O[C@H](C[C@H](C(C)C)N(C)C(=O)[C@@H](NC(=O)[C@H]1CCCCN1C)C(C)C)c1cccc(C(=O)N[C@@H](Cc2ccccc2)C[C@H](C)C(=O)O)n1 | 9.11% (active) | 6.32% (active) | 19.7% | 1.57% (active) | 32.5% | 41.9% | 23.3% | 24% | -50.3% (active) | 9.57% (active) |
| C[C@@]12CC=C3c4nc(Nc5cccc(O)c5)sc4CC[C@]3(C)[C@H]1CC[C@]1(C)C(=O)CC[C@@H]21 | 5.52% (active) | 3.61% (active) | -13.6% (active) | 17.9% | 110% | 52.1% | 37.3% | -12.1% (active) | -3.79% (active) | 7.41% (active) |
| COC(=O)[C@@H](C)C[C@H](Cc1ccccc1)NC(=O)c1csc([C@@H](C[C@H](C(C)C)N(C)C(=O)[C@@H](NC(=O)[C@H]2CCCCN2C)C(C(F)(F)F)C(F)(F)F)OC(C)=O)n1 | 5.94% (active) | 5.49% (active) | 11.2% | 16.8% | 39.6% | 43.7% | 16.4% | 20.2% | -42.5% (active) | 17.6% |
| Cc1ccc(C(Cc2ccccc2)NCCO)cc1 (stereo not given) | 88.2% | 105% | 92% | 103% | 55.4% | 94.7% | 75.8% | 103% | 100% | 97.8% |
| COc1cc(/C=C/[N+](=O)[O-])cc(OC)c1 | 7.52% (active) | -12.3% (active) | -24.1% (active) | 13.8% | 13.8% | 47.6% | 71.7% | 9.88% (active) | -30.3% (active) | 40.9% |
| Brc1ccc2c(c1)c(-c1nc(-c3c[nH]c4ncccc34)cs1)cn2CCN1CCCCC1 | 42% | 16.2% | 51.2% | 83.5% | 109% | 74.9% | 103% | 46.8% | 85.1% | 76.7% |
| O=C(O)c1c(Cl)n(Cc2ccc(O)cc2)c2ccc(O)cc12 | 109% | 106% | 70.9% | 103% | 92.4% | 104% | 115% | 63.4% | 93.9% | 102% |
| CNC(=O)Oc1ccc(C(C)(C)C)cc1OC(=O)NC | 81.6% | 87.9% | 95.5% | 100% | 108% | 96.3% | 88.4% | 104% | 102% | 106% |
| COc1ccc(/C(C)=C(\c2ccc(OCCN3CCOCC3)cc2)c2ccc(OC(=O)Cc3ccccc3)cc2)cc1 | 104% | 112% | 84.6% | 100% | 104% | 106% | 97.6% | 113% | 101% | 110% |
| O=NNc1ccccn1 | 67.9% | 66.7% | 102% | 80.3% | 68% | 90.8% | 90% | 86.1% | 112% | 89.7% |
